About 83,000 compounds went through this panel and 20% of them were active in at least one assay; those are over-represented in the sample as a whole.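 Results are percent growth after 48 hours of single-concentration exposure. 100 means growth as in untreated cells, lower positive values show inhibition; negative values down to -100 show cell death.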 Activity calls are given as the source filed them. The calls were made as follows: active = growth percent below 10; inactive = the rest.
Experiments:
Test in all cases: NCI-60 one-dose screen, 48 h (100 = growth as untreated, 0 = no growth, -100 = all killed)
Details in all cases: 10 µM unless noted
NCI-H23 lung = test system: NCI-H23 lung
NCI-H226 lung = test system: NCI-H226 lung
NCI-H322M lung = test system: NCI-H322M lung
HOP-62 NSCLC = test system: HOP-62 NSCLC
NCI-H460 lung = test system: NCI-H460 lung
HOP-92 NSCLC = test system: HOP-92 NSCLC
NCI-H522 lung = test system: NCI-H522 lung
A549/ATCC NSCLC = test system: A549/ATCC NSCLC
786-0 renal = test system: 786-0 renal
COLO 205 colon = test system: COLO 205 colon

Measured: growth

Cc1ccc(CCC(=O)Nc2ncc(Cc3cc(Cl)ccc3Cl)s2)o1
inactive: NCI-H23 lung 31.9% | NCI-H226 lung 45.5% | NCI-H322M lung 33.3% | HOP-62 NSCLC 35.6% | HOP-92 NSCLC 56.6% | A549/ATCC NSCLC 23.1% | 786-0 renal 26.1%
active: NCI-H460 lung 5.71% | NCI-H522 lung 3.08% | COLO 205 colon 2.59%

Cc1cc[c-]cc1.Fc1c[c-]c(-c2ccccn2)c(F)c1.[Pt+2].c1ccc(P(C[PH+](c2ccccc2)c2ccccc2)c2ccccc2)cc1
inactive: NCI-H322M lung 19.2% | 786-0 renal 23.1%
active: NCI-H23 lung 7.43% | NCI-H226 lung -2.11% | HOP-62 NSCLC 2.59% | NCI-H460 lung 3.67% | HOP-92 NSCLC -16.3% | NCI-H522 lung 8.51% | A549/ATCC NSCLC 8.52% | COLO 205 colon -41.2%

COc1cccc(-c2nc3sccn3c2-c2ccnc(NCCNS(=O)(=O)c3cccc(Cl)c3)c2)c1
inactive: NCI-H23 lung 53.5% | NCI-H226 lung 40.7% | NCI-H322M lung 80.8% | HOP-62 NSCLC 70.9% | NCI-H460 lung 45.4% | HOP-92 NSCLC 37.2% | NCI-H522 lung 56.7% | A549/ATCC NSCLC 45.4% | 786-0 renal 63.6% | COLO 205 colon 34.8%

O=C(COc1ccc(/C=C2\Oc3ccccc3C2=O)cc1)Nc1nc2ccccc2s1
active: HOP-92 NSCLC -90.4% | NCI-H522 lung -79.9%
inactive: NCI-H23 lung 48.5% | NCI-H226 lung 98.4% | NCI-H322M lung 118% | HOP-62 NSCLC 73.8% | NCI-H460 lung 111% | A549/ATCC NSCLC 68.3% | 786-0 renal 49% | COLO 205 colon 91.5%

Cc1cc(C)c(-c2c(C)cc(C)cc2CBr)c(CBr)c1
inactive: NCI-H23 lung 85.8% | NCI-H226 lung 100% | NCI-H322M lung 102% | HOP-62 NSCLC 84.6% | NCI-H460 lung 77.2% | HOP-92 NSCLC 106% | NCI-H522 lung 66.4% | A549/ATCC NSCLC 68.6% | 786-0 renal 95.8% | COLO 205 colon 78.6%

CCCCCCCCCCCCCCCCCCOc1ccccc1CC(=O)OCCC[N+](C)(C)C
inactive: NCI-H23 lung 46.4% | NCI-H226 lung 78% | NCI-H322M lung 84.3% | HOP-62 NSCLC 67.1% | NCI-H460 lung 80.1% | HOP-92 NSCLC 39.6% | NCI-H522 lung 36.3% | A549/ATCC NSCLC 54.2% | 786-0 renal 50.7% | COLO 205 colon 16.7%

Fc1ccc(CNc2c3ccccc3nc3ccccc23)cc1F
inactive: NCI-H23 lung 35.2% | NCI-H226 lung 47.6% | NCI-H322M lung 39% | HOP-62 NSCLC 51.3% | NCI-H460 lung 14.6% | NCI-H522 lung 37% | A549/ATCC NSCLC 29.1% | 786-0 renal 31.4% | COLO 205 colon 16.1%
active: HOP-92 NSCLC -8.56%

Cc1ccccc1NC(=O)N/C(N)=N/c1nc(C)c(C)s1
inactive: NCI-H23 lung 42.7% | NCI-H226 lung 60% | NCI-H322M lung 46.2% | HOP-62 NSCLC 43.9% | NCI-H460 lung 10.5% | HOP-92 NSCLC 73.6% | NCI-H522 lung 16.3% | A549/ATCC NSCLC 40.2% | 786-0 renal 51.4% | COLO 205 colon 10.1%

Cc1cccc(NC(=O)N/C(N)=N/c2nc(C)c(C)s2)c1
inactive: NCI-H23 lung 61.9% | NCI-H226 lung 71.3% | NCI-H322M lung 82.7% | HOP-62 NSCLC 55.3% | NCI-H460 lung 20.2% | HOP-92 NSCLC 67.5% | NCI-H522 lung 24.2% | A549/ATCC NSCLC 42.6% | 786-0 renal 83.1% | COLO 205 colon 36%

Clc1ccc(-c2c3ccc(=[N+]4CCCCC4)cc-3oc3cc(N4CCCCC4)ccc23)cc1
active: NCI-H23 lung -85.2% | NCI-H226 lung -87.6% | NCI-H322M lung -88.4% | HOP-62 NSCLC -89% | NCI-H460 lung -76.2% | HOP-92 NSCLC -70.1% | NCI-H522 lung -87.7% | A549/ATCC NSCLC -67.4% | 786-0 renal -96.5% | COLO 205 colon -71.1%

O=C1CCC2=C3C4CCCCC4C(=O)C4CCCC(OC2C1)C34 (stereo not given)
active: NCI-H23 lung -12.9% | NCI-H460 lung -18.6% | HOP-92 NSCLC -2.29% | NCI-H522 lung -32.4% | 786-0 renal -9.63%
inactive: NCI-H226 lung 92.6% | NCI-H322M lung 18% | HOP-62 NSCLC 34.5% | A549/ATCC NSCLC 48.9% | COLO 205 colon 75.3%

CC(=O)c1nc(Nc2ccc(C)cc2)sc1C
inactive: NCI-H23 lung 90.9% | NCI-H226 lung 81.7% | HOP-62 NSCLC 85.7% | NCI-H460 lung 104% | HOP-92 NSCLC 73.2% | NCI-H522 lung 86.9% | A549/ATCC NSCLC 96.7% | 786-0 renal 98.1% | COLO 205 colon 105%
active: NCI-H322M lung -98.9%

CC1=C(SCCC(=O)OC(C[Se]C2=C(C)C(=O)c3ccccc3C2=O)C(=O)NCCCCCC(=O)OCc2ccccc2)C(=O)c2ccccc2C1=O (stereo not given)
active: NCI-H322M lung 8.06%
inactive: NCI-H23 lung 15.2% | NCI-H226 lung 93.4% | HOP-62 NSCLC 12.8% | NCI-H460 lung 10.9% | HOP-92 NSCLC 58.4% | NCI-H522 lung 20.7% | A549/ATCC NSCLC 22.2% | 786-0 renal 40.1% | COLO 205 colon 40%

O=C(c1ccccc1)N1N=C(c2ccccc2)CC1c1nnc2n(Cc3ccccc3)c(=O)c3c4c(sc3n12)CCCC4 (stereo not given)
inactive: NCI-H23 lung 116% | NCI-H226 lung 110% | NCI-H322M lung 89.4% | HOP-62 NSCLC 98% | NCI-H460 lung 107% | HOP-92 NSCLC 95.3% | NCI-H522 lung 91.6% | A549/ATCC NSCLC 89.3% | 786-0 renal 101% | COLO 205 colon 117%

O=C(/C=C/c1c(Cl)nc2sccn12)c1ccc(F)c(F)c1
inactive: NCI-H23 lung 67% | NCI-H226 lung 73.2% | NCI-H322M lung 93.1% | HOP-62 NSCLC 79.8% | NCI-H460 lung 79.5% | HOP-92 NSCLC 50.6% | NCI-H522 lung 66.5% | A549/ATCC NSCLC 80.3% | 786-0 renal 84.7% | COLO 205 colon 93%

CN(C)CCNc1nc2ccccc2c2c1c1c(n2Cc2ccccc2)-c2ccccc2C1=O
active: NCI-H23 lung -74.8% | NCI-H226 lung -57.1% | NCI-H322M lung -79.5% | HOP-62 NSCLC -90.4% | NCI-H460 lung -98.6% | HOP-92 NSCLC -78.7% | NCI-H522 lung -69.2% | A549/ATCC NSCLC -73% | 786-0 renal -89.6% | COLO 205 colon -76.9%

Cc1ccc(/C=C2\C(=O)N(C)c3ccc(S(=O)(=O)Nc4ccc(C(C)(C)C)cc4)cc32)s1
inactive: NCI-H23 lung 64.1% | NCI-H226 lung 86% | NCI-H322M lung 58.7% | HOP-62 NSCLC 31.8% | NCI-H460 lung 32.1% | HOP-92 NSCLC 60% | NCI-H522 lung 43.4% | A549/ATCC NSCLC 33.1% | 786-0 renal 40.1% | COLO 205 colon 70.9%

O=C(Nc1cccc(Oc2nnc(Cl)c3ccccc23)c1)Nc1ccc(Cl)c(C(F)(F)F)c1
active: NCI-H23 lung -52.4% | NCI-H226 lung -28.2% | NCI-H322M lung -5.16% | HOP-62 NSCLC -81.6% | NCI-H460 lung -77.4% | HOP-92 NSCLC -38.4% | NCI-H522 lung -67.5% | A549/ATCC NSCLC -21.9% | 786-0 renal -42.8% | COLO 205 colon -69.3%

CCCCNC(=O)Oc1ccc2c(=O)c3sc4c(=O)c5ccccc5c(=O)c4c3c(=O)c2c1
active: NCI-H23 lung -47.6% | NCI-H226 lung -89% | NCI-H322M lung -96.8% | HOP-62 NSCLC -79.1% | NCI-H460 lung -74.6% | HOP-92 NSCLC -30.4% | NCI-H522 lung -69.5% | A549/ATCC NSCLC -61.8% | 786-0 renal -37% | COLO 205 colon -84.9%

O=c1c2c3c(sc2nc(N/N=C/c2ccc(Br)cc2)n1Cc1ccccc1)CCCC3
inactive: NCI-H23 lung 68.2% | NCI-H226 lung 79.6% | NCI-H322M lung 71.4% | HOP-62 NSCLC 65.6% | NCI-H460 lung 69.4% | HOP-92 NSCLC 57.8% | NCI-H522 lung 61.2% | A549/ATCC NSCLC 74.8% | 786-0 renal 56.7% | COLO 205 colon 75.4%

Fc1cnc(NC2CC2)nc1-c1cnc2ccc(N3CCOCC3)cn12
inactive: 786-0 renal 11.2%
active: NCI-H23 lung -7.34% | NCI-H226 lung 0.213% | NCI-H322M lung 4.31% | HOP-62 NSCLC 9.8% | NCI-H460 lung 4.3% | HOP-92 NSCLC 1.51% | NCI-H522 lung -18.5% | A549/ATCC NSCLC 3.21% | COLO 205 colon -22.1%

CCOC(=O)c1c2ncccc2n2c(=O)n(-c3ccccc3C)nnc12
inactive: NCI-H23 lung 93.6% | NCI-H226 lung 97.4% | NCI-H322M lung 89.3% | HOP-62 NSCLC 78.6% | NCI-H460 lung 95% | HOP-92 NSCLC 128% | NCI-H522 lung 93.3% | A549/ATCC NSCLC 102% | 786-0 renal 98% | COLO 205 colon 108%

C=CCSc1nc2ccccc2cc1/C=N/O
inactive: NCI-H23 lung 81.9% | NCI-H226 lung 77.8% | NCI-H322M lung 81.4% | HOP-62 NSCLC 77.1% | NCI-H460 lung 90.4% | HOP-92 NSCLC 58.2% | NCI-H522 lung 76.4% | A549/ATCC NSCLC 92.5% | 786-0 renal 100% | COLO 205 colon 94.1%

Cc1nc2ccccc2n1CC1NC(=O)NC1=O (stereo not given)
inactive: NCI-H23 lung 102% | NCI-H226 lung 98.4% | NCI-H322M lung 97.7% | HOP-62 NSCLC 93.3% | NCI-H460 lung 107% | HOP-92 NSCLC 115% | NCI-H522 lung 94.9% | A549/ATCC NSCLC 98.3% | 786-0 renal 101% | COLO 205 colon 108%

O=c1ssc(Cl)c1-c1ccccc1
inactive: NCI-H23 lung 99.5% | NCI-H226 lung 99.1% | NCI-H322M lung 105% | HOP-62 NSCLC 98.1% | NCI-H460 lung 99% | HOP-92 NSCLC 72.5% | NCI-H522 lung 112% | A549/ATCC NSCLC 106% | 786-0 renal 107% | COLO 205 colon 85.1%

NS(=O)(=O)c1ccc(-n2nc(C(=O)N/N=C\c3ccc(F)cc3)cc2-c2ccc(Cl)cc2)cc1
inactive: NCI-H23 lung 84.2% | NCI-H226 lung 82.7% | NCI-H322M lung 89.6% | HOP-62 NSCLC 74.1% | NCI-H460 lung 99.4% | HOP-92 NSCLC 56% | NCI-H522 lung 78.4% | A549/ATCC NSCLC 95.1% | 786-0 renal 105% | COLO 205 colon 116%

Reference: PubChem BioAssay (NCI)
